What was measured:
Type in all cases: functional
[1] = test system: Plasmodium falciparum; assay: GSK_TCMDC: Inhibition of Plasmodium falciparum 3D7 in whole red blood cells, using parasite LDH activity as an index of growth. Test compounds present at 2uM
[2] = test system: Plasmodium falciparum; assay: GSK_TCMDC: Inhibition of Plasmodium falciparum Dd2 in whole red blood cells, using parasite LDH activity as an index of growth. Test compounds present at 2uM
[3] = test system: HepG2; assay: GSK_TCMDC: Percent inhibition of human HepG2 cell line. Test compounds present at 10uM.

| Structure (SMILES) | Inhibition [1] | Inhibition [2] | Inhibition [3] |
| --- | --- | --- | --- |
| Cc1ccc(C(=O)Nc2ccc(Nc3ccnc4cc(-c5nccs5)ccc34)cc2O)cc1.Cl | 100% | 100% | 100% |
| CCCCC(CC)NC(=O)[C@H]1CNCCN1C(=O)CCCc1ccccc1.O=C(O)C(F)(F)F (stereo not given in full) | 94% | 0% | 5% |
| O=C1C(C2CCC(c3ccc(Cl)cc3)CC2)=C2OCC3COC2(O3)c2ccccc21 (stereo not given) | 98% | 97% | 7% |
| Fc1cccc(Cn2ncc3cc(Nc4ncnc5sc(C#Cc6ncc[nH]6)cc45)ccc32)c1 | 100% | 30% | 31% |
| CCCCCCNC(=N)c1ccc(OCCCCCOc2ccc(C(=N)NCCCCCC)cc2)cc1.Cl | 97% | 98% | 55% |
| COc1ccc(-c2ccc(NC(=O)c3ccc(Cl)cc3)cc2)cc1CN(C)CCN(C)C.O=C(O)C(F)(F)F | 97% | 61% | 37% |
| COc1cccc(C=Cc2nc(=O)c3ccccc3o2)c1OC | 97% | 97% | 0% |
| CCCCN1CCN(c2cc(NS(=O)(=O)c3cccc(C(=O)Nc4ccc(C(F)(F)F)cc4)c3)ccc2OC)CC1.O=C(O)C(F)(F)F | 99% | 7% | 6% |
| Cc1ccc(CN2CCN(CC(O)COc3ccc4c(c3)CCC4)CC2)cc1 (stereo not given) | 95% | 0% | 0% |
| O=C(NCCc1ccccc1)[C@H](Cc1ccccc1)Nc1ccnc(NCC2CCCCC2)n1.O=C(O)C(F)(F)F | 86% | 53% | 11% |
| O=C(Nc1ccc(-c2ccccc2)cc1)Nc1cccc(Cn2ncc(N3CCNCC3)c(Cl)c2=O)c1.O=C(O)C(F)(F)F | 100% | 59% | 30% |
| CCCC(C)N(Cc1ccc(C(C)(C)C)cc1)C(=O)c1cccc(C#N)c1 (stereo not given) | 86% | 45% | 14% |
| CCN1CCC(N(Cc2ccc(-c3ccc(C(F)(F)F)cc3)cc2)C(=O)Cn2c(SCc3ccc(F)cc3)nc(=O)c3c2CCC3)CC1.O=C(O)C(O)C(O)C(=O)O | 90% | 96% | 46% |
| CCCCCCCN1CC[C@@H](C[C@H](N)Cc2ccnc3ccc(OC)cc23)[C@@H](CC)C1.O=C(O)C(=O)O | 91% | 51% | 33% |
| Cc1cccc2c(/C=C/C(=O)NC3CCC(CCN4CCc5ccc(C#N)cc5CC4)CC3)c[nH]c12.Cl (stereo not given) | 91% | 49% | 18% |
| Cc1ccc(S(=O)(=O)NC2CCN(CCNC(=O)Nc3cc(C)nc4ccccc34)C2)cc1 (stereo not given) | 97% | 42% | 0% |
| COc1ccc2nccc([C@@H](O)CN3CCC(NC(=O)/C=C/c4cc([N+](=O)[O-])ccc4OC)CC3)c2c1 | 99% | 76% | 12% |
| CN(C)CCN(C)Cc1ccc(-c2ccc3c(Nc4ccc(Oc5ccccc5)cc4)ccnc3c2)o1 | 100% | 100% | 5% |
| O=C(Nc1cccc(CN2CCCN(Cc3ccc(O)cc3)CC2)c1)c1cccc(F)c1.O=C(O)C(F)(F)F | 92% | 4% | 22% |
| CC(C)C[C@H](NC(=O)c1cc(-c2ccc(F)cc2)no1)C(=O)O.CC(C)C[C@H](NC(=O)c1conc1-c1ccc(F)cc1)C(=O)O | 82% | 4% | 7% |
| O=C(O)C(F)(F)F.O=C1COC(c2ccccc2)(c2ccccc2)CN1CC1CCN(Cc2ccc(O)cc2Cl)C1 (stereo not given) | 85% | 81% | 53% |
| O=C(Nc1ccc(I)cc1)N1CCc2sccc2C1CN1CCCCC1 (stereo not given) | 90% | 0% | 33% |
| COc1ccc2nc(Nc3nc(-c4ccccn4)cs3)sc2c1 | 93% | 94% | 40% |
| COc1cc(Cc2cnc(N)nc2N)cc(OCCCCC2SC(=O)NC2=O)c1OC (stereo not given) | 94% | 0% | 0% |
| COc1ccc2c(N/N=C/c3ccccc3[N+](=O)[O-])cc(C)nc2c1 | 100% | 100% | 14% |
| COCCn1c(Sc2ncnc3sccc23)nc2ccccc21 | 95% | 72% | 0% |
| CCc1cn(C)c2c(N3CCCC3=O)cc(C(=O)N[C@@H](Cc3ccccc3)[C@H](O)CNC(C)(C)c3cccc(C(F)(F)F)c3)cc12 | 97% | 97% | 22% |
| Cc1noc(-c2ccc3c(c2)CCN(CCC2CCC(NC(=O)c4cc5ccccc5[nH]4)CC2)CC3)n1.Cl (stereo not given) | 99% | 41% | 21% |
| COc1ccc(Oc2ccc(Nc3ccnc4ccc(C(F)(F)F)cc34)cc2)cc1OC.Cl | 90% | 17% | 0% |
| Cl.Nc1nc(N)c2c(ccc3c2ccn3C2CCCCC2)n1 | 97% | 46% | 67% |

From ChEMBL document CHEMBL1157539, “Thousands of chemical starting points for antimalarial lead identification” (Nature, 2010)
